SMILES strings stand for the structures. About 83,000 compounds went through this panel and 20% of them were active in at least one assay; those are over-represented in the sample as a whole.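 How to read the values: 0–100, growth inhibition (40 = 60% inhibited); 0, no net growth; -100 to 0, cell death (-40 = 40% of starting cells died; -100 = all dead).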 Calls of active or inactive are those of the source. Rule for the calls: active = growth percent below 10; inactive = the rest.

The first assay relates to DU-145 prostate. In words: NCI-60 one-dose screen, 48 h (100 = growth as untreated, 0 = no growth, -100 = all killed). Conditions: 10 µM unless noted.
Regarding `Cc1nc2cncc(C#Cc3cncc(C(=O)Nc4ccc(CN5CCN(C)CC5)c(C(F)(F)F)c4)c3)c2nc1C`, the growth was 17.5% (inactive).
On the same count and under the same terms, to `CCN(CC)CCC(CNc1c2ccc(Cl)cc2nc2ccc(OC)cc12)c1ccccc1` (stereo not drawn) belongs -23.3% (active); to `Cc1csc(NC(c2ccc(Br)cc2)c2c(C)nc3ccccn23)n1` (stereo not drawn), 107% (inactive); to `O=C(NCCCNc1nccc(-n2ccc3cccnc32)n1)c1c(F)cccc1F`, 107% (inactive).
The same measure, in the same setting: to `COc1ccc(/C=C\c2cc(OC)c(OC)c(OC)c2)cc1OC(=O)c1cccc(Cn2cc(CCOC(=O)c3cccc(Cn4nnc5c4C(=O)c4ccccc4C5=O)c3)nn2)c1` belongs 7.26% (active); to `O=C(Nc1ccc(NCCN2CCOCC2)nc1)c1ccc([N+](=O)[O-])cc1`, 106% (inactive); to `CCOC(=O)C1C(=O)C=C(c2ccc(OC)cc2)CC1c1sc(N(C)Cc2ccccc2)nc1Cl` (stereo not drawn), 91.5% (inactive).
Still for that read-out and setting: to `NC(=S)N/N=C(/CCN1CCCC1)CC(C1=C(O)C2=CCCCC2OC1=O)c1ccccc1` (stereo not drawn) belongs 87.3% (inactive); to `O=C(NNC(=O)N1c2ccccc2C=Cc2ccccc21)c1ccccc1`, 107% (inactive).
Consider `Cc1ccc(S(=O)(=O)n2cc(C(=O)C(=O)Nc3ccncc3)c3ccccc32)cc1`, for which the growth was 22.4% (inactive).
On the same count and under the same terms, to `COc1ccc(C2=C(c3cc(OC)c(OC)c(OC)c3)C(=O)CC2)cc1` belongs -19.3% (active).
Same read-out and setting: to `Cn1ccc(Nc2nccc(Oc3ccc(C(=O)Nc4cccc(F)c4)c(Cl)c3)n2)c1` belongs 47.9% (inactive); to `CCOc1cc2c(Cl)ncnc2c(OCC)c1OCC`, -56.1% (active); to `NC(N)=Nc1nc2ccccc2o1`, 89.3% (inactive).
The same measure, in the same setting: to `CC(C)CC1NC(C)(C)CO1` (stereo not drawn) belongs 117% (inactive); to `COc1cc(/C=N\NC(=O)CN2CCN(c3cc4c(cc3F)c(=O)c(C(=O)N/N=C/c3cc(OC)c(OC)c(OC)c3)cn4C3CC3)CC2)cc(OC)c1OC`, 8.55% (active).
As for `COc1ccc(-c2nc3sc(-c4cc(OC)c(OC)c(OC)c4)nn3c2/C=C2/C(=O)Nc3ccc(F)cc32)cc1`, the growth is -61.9% (active).
The same measure, in the same setting: as for `Nc1cccc(-c2nc3sccn3c2-c2ccnc(NCCNS(=O)(=O)c3ccc(C(F)(F)F)cc3)n2)c1`, the figure is 43.4% (inactive); as for `COc1ccc(-c2ccc(-c3ccc(C(=N)N)s3)s2)cc1Cl`, 0.775% (active); as for `NC(=O)c1c(NC(=S)Nc2ccc(OC(F)(F)F)cc2)sc2c1CCC1(C2)OCCO1`, 112% (inactive).
Take `COc1ccc2[nH]c(C(=O)OCc3ccc4c(Cl)cc(Cl)c(O)c4n3)cc2c1`: the growth was -98.2% (active).
As to `CCO/C=N/C1=C(C#N)C(c2ccc(Cl)cc2)c2c(c3ccccc3n(C)c2=O)O1` (stereo not drawn), the growth is 95.1% (inactive).
With `COc1ccc(S(=O)(=O)Nc2cc(/C=C\c3cc(OC)c(OC)c(OC)c3)cc(OC)c2OC)cc1`, the growth was -0.291% (active).
Same read-out and setting: as for `CCCCNC(=O)Oc1ccc(/C(=C(\C)c2ccccc2)c2ccc(OCCN(CC)CC)cc2)cc1`, the figure is 89.3% (inactive); as for `COc1ccc(S(=O)(=O)n2cc(C(=O)C(=O)Nc3ccncc3)c3ccccc32)cc1F`, 86.4% (inactive).
On the same count and under the same terms, to `CC(C)(C)n1cc(-c2ccnc(NCCCNS(=O)(=O)c3ccc(Br)cc3)c2)c(-c2cccc(O)c2)n1` belongs 43% (inactive); to `O=Nc1c(-c2cccc([N+](=O)[O-])c2)nc2ncccn12`, 73.5% (inactive).
Same read-out and setting: as for `O=C1/C(=C/c2ccc([N+](=O)[O-])cc2)CN(C(=O)CCN2CCC(=NO)CC2)C/C1=C\c1ccc([N+](=O)[O-])cc1`, the figure is -8.07% (active); as for `CCOC(=O)C1=C(C)NC(C)=C(C(=O)OCC)C1(C)C`, 123% (inactive).
As to `CCCCN(CCCC)C(=N)c1ccnc2ccccc12`, the growth is 117% (inactive).
With `C1=Cc2ccccc2N(c2nnc(-c3ccccc3)o2)c2ccccc21`, the growth is 105% (inactive).
Still for that read-out and setting: to `CCCCCCCCCCCCCCCCCCNC(=O)[C@H]1CSC(c2ccc(OC)cc2O)N1` (stereo partly drawn) belongs 22.5% (inactive); to `COc1ccc(C(=O)c2cc(OC)c3c(c2)OCO3)cc1O`, -2.4% (active).
`COc1ccc(-c2cc(-c3ccccc3)nc(SCCCC(=O)NO)n2)cc1OC`: the growth is 1.4% (active).
For the compound `CCOC(=O)C1CCNC(=O)C1=O` (stereo not drawn), the growth is 115% (inactive).
On the same count and under the same terms, as for `COc1ccc(Nc2[nH]n3c(=O)cc(-c4ccccc4)nc3c2C(=O)Nc2ccc(C)cc2)c(OC)c1`, the figure is 118% (inactive).
The same measure, in the same setting: as for `COc1ccc(-c2cn(-c3cccc(C(=O)/C=C/c4cc(OC)c(OC)c(OC)c4)c3)c(=O)[nH]2)cc1OC`, the figure is 98.6% (inactive); as for `Cc1ccc(S(=O)(=O)NC(=O)n2cc(-c3ccncc3)c(-c3ccc(Cl)c(O)c3)n2)cc1`, 132% (inactive).
The same measure, in the same setting: as for `COC(=O)C1CCCN1C(=O)[C@@H]1CCCN1C(=O)[C@H](Cc1c[nH]c2ccccc12)NC(=S)Nc1cc(C(F)(F)F)cc(C(F)(F)F)c1` (stereo partly drawn), the figure is 52.5% (inactive).

The next assay concerns K-562 leukemia. The assay is described as above. The following applies: 10 µM unless noted.
`Cc1nc2cncc(C#Cc3cncc(C(=O)Nc4ccc(CN5CCN(C)CC5)c(C(F)(F)F)c4)c3)c2nc1C`: the growth was 7.52% (active).
For the compound `CCN(CC)CCC(CNc1c2ccc(Cl)cc2nc2ccc(OC)cc12)c1ccccc1` (stereo not drawn), the growth is -21.8% (active).
Still for that read-out and setting: as for `Cc1csc(NC(c2ccc(Br)cc2)c2c(C)nc3ccccn23)n1` (stereo not drawn), the figure is 79.9% (inactive).
On the same count and under the same terms, to `O=C(NCCCNc1nccc(-n2ccc3cccnc32)n1)c1c(F)cccc1F` belongs 98.7% (inactive); to `COc1ccc(/C=C\c2cc(OC)c(OC)c(OC)c2)cc1OC(=O)c1cccc(Cn2cc(CCOC(=O)c3cccc(Cn4nnc5c4C(=O)c4ccccc4C5=O)c3)nn2)c1`, 8.24% (active); to `O=C(Nc1ccc(NCCN2CCOCC2)nc1)c1ccc([N+](=O)[O-])cc1`, 103% (inactive).
On the same count and under the same terms, as for `CCOC(=O)C1C(=O)C=C(c2ccc(OC)cc2)CC1c1sc(N(C)Cc2ccccc2)nc1Cl` (stereo not drawn), the figure is 68.4% (inactive); as for `NC(=S)N/N=C(/CCN1CCCC1)CC(C1=C(O)C2=CCCCC2OC1=O)c1ccccc1` (stereo not drawn), 38.8% (inactive).
As for `O=C(NNC(=O)N1c2ccccc2C=Cc2ccccc21)c1ccccc1`, the growth is 101% (inactive).
As to `Cc1ccc(S(=O)(=O)n2cc(C(=O)C(=O)Nc3ccncc3)c3ccccc32)cc1`, the growth was 23.8% (inactive).
Turning to `COc1ccc(C2=C(c3cc(OC)c(OC)c(OC)c3)C(=O)CC2)cc1`, the growth is 20.5% (inactive).
`Cn1ccc(Nc2nccc(Oc3ccc(C(=O)Nc4cccc(F)c4)c(Cl)c3)n2)c1`: the growth was 70.6% (inactive).
Same read-out and setting: to `CCOc1cc2c(Cl)ncnc2c(OCC)c1OCC` belongs 19.5% (inactive).
On the same count and under the same terms, as for `NC(N)=Nc1nc2ccccc2o1`, the figure is 104% (inactive); as for `CC(C)CC1NC(C)(C)CO1` (stereo not drawn), 125% (inactive); as for `COc1cc(/C=N\NC(=O)CN2CCN(c3cc4c(cc3F)c(=O)c(C(=O)N/N=C/c3cc(OC)c(OC)c(OC)c3)cn4C3CC3)CC2)cc(OC)c1OC`, 5.07% (active).
On the same count and under the same terms, to `COc1ccc(-c2nc3sc(-c4cc(OC)c(OC)c(OC)c4)nn3c2/C=C2/C(=O)Nc3ccc(F)cc32)cc1` belongs 19.9% (inactive).
For the compound `Nc1cccc(-c2nc3sccn3c2-c2ccnc(NCCNS(=O)(=O)c3ccc(C(F)(F)F)cc3)n2)c1`, the growth is 47.2% (inactive).
Turning to `COc1ccc(-c2ccc(-c3ccc(C(=N)N)s3)s2)cc1Cl`, the growth is -37.4% (active).
The same measure, in the same setting: to `NC(=O)c1c(NC(=S)Nc2ccc(OC(F)(F)F)cc2)sc2c1CCC1(C2)OCCO1` belongs 94.6% (inactive); to `COc1ccc2[nH]c(C(=O)OCc3ccc4c(Cl)cc(Cl)c(O)c4n3)cc2c1`, -13.7% (active).
Same read-out and setting: to `CCO/C=N/C1=C(C#N)C(c2ccc(Cl)cc2)c2c(c3ccccc3n(C)c2=O)O1` (stereo not drawn) belongs 19.6% (inactive).
On to `COc1ccc(S(=O)(=O)Nc2cc(/C=C\c3cc(OC)c(OC)c(OC)c3)cc(OC)c2OC)cc1`, for which the growth was 7.33% (active).
Same read-out and setting: as for `CCCCNC(=O)Oc1ccc(/C(=C(\C)c2ccccc2)c2ccc(OCCN(CC)CC)cc2)cc1`, the figure is 8.28% (active); as for `COc1ccc(S(=O)(=O)n2cc(C(=O)C(=O)Nc3ccncc3)c3ccccc32)cc1F`, 58.8% (inactive).
Same read-out and setting: to `CC(C)(C)n1cc(-c2ccnc(NCCCNS(=O)(=O)c3ccc(Br)cc3)c2)c(-c2cccc(O)c2)n1` belongs -10.9% (active); to `O=Nc1c(-c2cccc([N+](=O)[O-])c2)nc2ncccn12`, 10.5% (inactive); to `O=C1/C(=C/c2ccc([N+](=O)[O-])cc2)CN(C(=O)CCN2CCC(=NO)CC2)C/C1=C\c1ccc([N+](=O)[O-])cc1`, 7.03% (active).
On the same count and under the same terms, to `CCOC(=O)C1=C(C)NC(C)=C(C(=O)OCC)C1(C)C` belongs 89.9% (inactive); to `CCCCN(CCCC)C(=N)c1ccnc2ccccc12`, 110% (inactive); to `C1=Cc2ccccc2N(c2nnc(-c3ccccc3)o2)c2ccccc21`, 67.8% (inactive).
Turning to `CCCCCCCCCCCCCCCCCCNC(=O)[C@H]1CSC(c2ccc(OC)cc2O)N1` (stereo partly drawn), the growth was 25.7% (inactive).
The same measure, in the same setting: to `COc1ccc(C(=O)c2cc(OC)c3c(c2)OCO3)cc1O` belongs 14.8% (inactive); to `COc1ccc(-c2cc(-c3ccccc3)nc(SCCCC(=O)NO)n2)cc1OC`, 3.02% (active); to `CCOC(=O)C1CCNC(=O)C1=O` (stereo not drawn), 109% (inactive).
Same read-out and setting: to `COc1ccc(Nc2[nH]n3c(=O)cc(-c4ccccc4)nc3c2C(=O)Nc2ccc(C)cc2)c(OC)c1` belongs 68.4% (inactive).
Still for that read-out and setting: to `COc1ccc(-c2cn(-c3cccc(C(=O)/C=C/c4cc(OC)c(OC)c(OC)c4)c3)c(=O)[nH]2)cc1OC` belongs 50.7% (inactive); to `Cc1ccc(S(=O)(=O)NC(=O)n2cc(-c3ccncc3)c(-c3ccc(Cl)c(O)c3)n2)cc1`, 98.9% (inactive).
On to `COC(=O)C1CCCN1C(=O)[C@@H]1CCCN1C(=O)[C@H](Cc1c[nH]c2ccccc12)NC(=S)Nc1cc(C(F)(F)F)cc(C(F)(F)F)c1` (stereo partly drawn), for which the growth was 38.3% (inactive).

The values are drawn from PubChem BioAssay (NCI).
